Test results: PubChem BioAssay AID493200 (National Center for Advancing Translational Sciences (NCATS), 2011)
Inconclusive results are not listed. Where a call stands in place of a potency, no number is given. Active and inactive are the calls of the source. Calls follow the shape of the dose curve; as a rule, active = well fitted activation curve with a large enough effect; inconclusive = small, poorly fitted or top-dose-only effect; inactive = no such curve, though single readings can be large or run the other way.

Experiment: qHTS Assay for Rab9 Promoter Activators: Initial hit validation from the primary screen
Conditions: Huh7 Rab9 promoter luciferase reporter, 24 h; series mostly up to 46.1 µM
Outline: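 Luciferase signal, read 10 min after Amplite reagent, reports Rab9 promoter activation. Compounds in DMSO were applied for 24 h at 37C to Rab9-luciferase Huh7 cells, pre-incubated 2 h in reduced-serum medium with 10% FBS.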
Potency is read from the fitted curve at half-maximal effect.

| SMILES | Potency |
| --- | --- |
| CC(=O)c1cccc(NC(=O)N2CCOCC2)c1 | inactive |
| CCOCC(=O)Nc1c(C(=O)Nc2ccc3c(c2)OCCO3)oc2ccccc12 | 628 nM (active) |
| CCc1cc2c(N=Nc3c(O)[nH]c4ccccc34)ncnc2s1 | inactive |
| Cc1csc(NC(=O)CSc2nnc(-c3ccncc3)o2)n1 | 25000 nM (active) |
| COC(=O)c1cn(NC(=O)C2CCCCC2)c(=O)c2ccccc12 | inactive |
| O=C(O)CSc1nnc(-c2ccncc2)n1CCc1ccccc1 | inactive |
| COc1cccc(C2Nc3ccccc3NC3=C2C(=O)CC(C)(C)C3)c1 (centres undefined) | inactive |
| CCCCCCC(=O)Nc1ccc(C(=O)N/N=C/c2cccnc2)cc1 | inactive |
| O=C(Nc1nc2ccc(F)cc2s1)c1ccc(N2CCCC2=O)cc1 | 199 nM (active) |
| O=C(NNC(=O)C1COc2ccccc2O1)c1ccccc1O (centres undefined) | inactive |
| O=C(c1cc2cc([N+](=O)[O-])ccc2oc1=O)n1cccn1 | inactive |
| COc1ccc(C2(CNC(=O)/C=C/c3ccco3)CCCC2)cc1OC | inactive |
| COc1ccc(NC(=O)CN(C)C(=O)c2ccc(=O)[nH]c2)cc1 | inactive |
| CCCCc1cc(=O)oc2cc(OCC(=O)N3CCOCC3)ccc12 | inactive |
| CC(Sc1nnc(C(F)(F)F)n1C)C(=O)Nc1ccc(S(N)(=O)=O)cc1 (centres undefined) | inactive |
| COc1ccc(-n2c(N)c(C(=O)NCc3ccco3)sc2=S)cc1 | inactive |
| CCC(=O)N1c2ccccc2NC2=C(C(=O)CCC2)C1c1ccc(N(C)C)cc1 (centres undefined) | inactive |
| COc1ccc(OC)c(S(=O)(=O)N2CCN3CCCC3C2)c1 (centres undefined) | inactive |
| O=C(NCCc1c[nH]c2ccccc12)C(=O)NCC(c1ccco1)N1CCN(c2ccccc2F)CC1 (centres undefined) | inactive |
| O=C(NC(=S)Nc1ccc(CN2CCCCC2)cc1)c1cc2ccccc2o1 | inactive |
| CC(=O)Nc1ccc(-c2csc(Nc3ncccn3)n2)cc1 | 353 nM (active) |
| O=C(/C=C/c1ccco1)NCC1OCCc2ccccc21 (centres undefined) | inactive |
| Cc1ccc(C(=O)Nc2ccc(N3CCN(C)CC3)nc2)cc1 | 25000 nM (active) |
| COc1ccc(NC(=O)CCCN2C(=O)C(c3ccccc3)Oc3cccnc32)cc1OC (centres undefined) | inactive |
